Source: ChEMBL document CHEMBL3988442, “University of Dundee, Small-Polar-MMV Screening Library” (2021)
About 13,000 (27%) of roughly 48,000 compounds showed an effect of 50% or more. The list shows a part of the results.

system: Wolbachia pipientis; experiment: Anti-Wolbachia Cell-Based Screen; format: functional; design: scale not given: in the data most compounds retested in dose-response had high values; conditions: 5 µM

| SMILES | Percent Effect |
| --- | --- |
| Cc1nc(CN(C)C2CCN(CCc3ccc4c(c3)CCO4)C2)no1 (stereo not given) | 131.2% |
| COc1ncc(-c2ccc(NC(C)=O)cc2)c(OC)n1 | 97.6% |
| CCNC(c1ccc(Cl)cc1)c1cccnc1 (stereo not given) | 74.82% |
| CN(C)C1(CNc2nccc(-c3cnn(C)c3)n2)CCSC1 (stereo not given) | 0.386% |
| CN(Cc1ccc(F)cc1)CC1(O)CCN(C(=O)c2ccsc2)C1 (stereo not given) | 101.4% |
| Cc1ccc(C(=O)CCC(=O)N2CCC(c3nncn3C)CC2)cc1 | -0.3599% |
| O=C(NCc1cccnc1)N1CCC2(CC(=O)N(c3ccsc3)C2)C1.O=C(O)C(F)(F)F (stereo not given) | 89.85% |
| COC[C@@H]1CC[C@H]2[C@H](CCN2S(=O)(=O)c2ccc(F)cc2)O1 | 6.066% |
| COc1ccc(CNc2c(C)nn(C(C)C)c2C)cc1 | -4.166% |
| Nc1nc(CNc2nccc(CCC(F)(F)F)n2)cs1 | 0.6104% |
| CCC(=O)NC(C)c1ccccc1C (stereo not given) | 111% |
| Cc1csc(N2CCCN(C(=O)c3cccs3)CC2)n1 | 5.258% |
| O=C(c1cc(Br)ccc1-n1cnnn1)N1CCCC1 | 113.6% |
| COc1cccc(N2CCN(Cc3ccc4[nH]ccc4c3)CC2=O)c1 | 81.94% |
| COCC1CCCCN1C(=O)c1cc(-c2cccc(OC)c2)n[nH]1 (stereo not given) | -6.685% |
| CCc1nc(C)c(C2CC(=O)Nc3c2c(-c2ccccn2)nn3C)[nH]1 (stereo not given) | 6.33% |
| Cc1ncncc1C(=O)N1C[C@H]2CC[C@@H]1CN(C(=O)c1ccncc1)C2 | -6.558% |
| CN(Cc1cnn(C)c1)Cc1nc(Cc2cccc(Cl)c2)no1 | 5.655% |
| Cc1cc(C)cc(C(C(=O)O)N(C)CCCN2CCOCC2)c1 (stereo not given) | 10.88% |
| CS(=O)(=O)C1CCN(S(=O)(=O)Cc2cccc(F)c2)CC1 | -8.016% |
| OCc1csc(N2C[C@@H](CN3CCCCCC3)[C@@H](CO)C2)n1 | 103.7% |
| CCCn1ncc(C(=O)NC2CCN(C3CCOCC3)CC2)c1C | -3.665% |
| CS(=O)(=O)N1CCC(C(=O)NCCNc2ncccn2)CC1 | -2.901% |
| CC(C)C(O)CCNC(=O)Nc1cc(F)ccc1-n1cccn1 (stereo not given) | -1.867% |
| COCCCN1C(=O)CC[C@H]2CN(c3cc(C(N)=O)ccn3)CC[C@H]21 | -7.921% |
| O=C(c1ccc(F)c(F)c1)N1CCCCC1c1nc[nH]n1 (stereo not given) | 17.06% |
| CCN1C[C@H]2CCN(C(=O)c3cc[nH]n3)CC[C@H]2S1(=O)=O | 7.026% |

| SMILES | Percent Effect |
| --- | --- |
| CC1(NC(=O)Cc2csc(C(C)(C)C)n2)CCS(=O)(=O)C1 (stereo not given) | -4.538% |
| CC(C)S(=O)(=O)N1C[C@H]2OC(=O)N(CCc3cccc(Cl)c3)[C@H]2C1 | -13.46% |
| CN(C)C(=O)CNC(=O)c1ccc2ccc(N(C)CC3CC3)n2c1 | 99.28% |
| CN1CC(Oc2ccccc2)=NC(SCC(=O)c2ccccc2)=N1 | 31.32% |
| O=C(O)C(=O)O.c1cnc(-c2noc(C3CN(Cc4ccc5c(c4)CCO5)C3)n2)cn1 | 6.909% |
| CN1CC2(CCCCN2C(=O)c2ccsc2)CC1=O (stereo not given) | 106.9% |
| Cc1cc(CN2CCCC(Cn3cncn3)C2)no1 (stereo not given) | 117% |
| CS(=O)(=O)N1C[C@@H]2CC[C@H](C1)N(CCC(=O)NCc1ccccc1F)C2 | -8.664% |
| O=S(=O)(NCCn1cc(C2CCCNC2)nn1)c1ccc(Cl)cc1 (stereo not given) | 7.811% |
| Cc1oc(-c2ccc(F)cc2F)nc1CN1C[C@@H](C)O[C@@H](C)C1 | 30.19% |
| O=C1NC(C(=O)NCc2cccnc2Oc2ccc(F)c(F)c2)CO1 (stereo not given) | 103.5% |
| CCc1nc(CNC(=O)Nc2nc(COC)cs2)cs1 | -11.4% |
| Cc1ccc(C(=O)NCCC2CN(C3CCCC3)CCO2)c(C)c1 (stereo not given) | 105.7% |
| CC(C)c1cnc(CN(C)C2CCN(CCc3ccccn3)C2)o1 (stereo not given) | -3.925% |
| O=C1N(Cc2cccc(F)c2F)CCCC1(O)CN1CCCOCC1 (stereo not given) | -6.352% |
| CCN(C)CC1CCN(C(=O)NCCC2Cc3ccccc3C2)C1 (stereo not given) | -23.1% |
| CCCc1nnc(N[C@H](C)c2ccc(OC)cc2)o1 | -12.73% |
| Cc1nc(CN2C[C@@H](NC(=O)C3CCC3)[C@H]3COC[C@H]32)cs1.O=C(O)C(F)(F)F | -15.38% |
| CCc1nnsc1C(=O)NC1CCN(c2ccccn2)CC1 | -15.93% |
| CN(Cc1nc(Cc2cccc(F)c2)no1)C1CCOCC1 | 108% |
| CS(=O)(=O)N1CCc2[nH]cnc2C12CCN(C(=O)c1cccnc1)CC2 | -96.76% |
| Cc1cn2c(n1)CCC(NC(=O)c1ccc(CS(C)(=O)=O)o1)C2 (stereo not given) | -5.623% |
| CCC(=O)N(CC)CCc1nccs1 | -20.38% |
| COc1c(CNCc2cccnc2OC(C)C)c(C(C)C)nn1C | 2.472% |
| Cc1ncc(C(=O)N2CCCC(Cc3nccs3)C2)cn1 (stereo not given) | 96.26% |
| Cc1ccc(CN(C)C(=O)CN2CCCC2c2cnn(C)c2)o1 (stereo not given) | -1.976% |
| CC1(C)OCC(CNC(=O)c2cnn(-c3ccc(Cl)cc3)c2N)O1 (stereo not given) | -2.312% |

| SMILES | Percent Effect |
| --- | --- |
| CCc1nnsc1C(=O)N1CCCN(Cc2ccc(C)cc2)CC1 | 9.546% |
| Cc1cccc(CCC(=O)N2CCCC(c3cc(C(N)=O)[nH]n3)C2)c1 (stereo not given) | 2.373% |
| Cn1cnc(-c2nc(C(=O)NCC3CCCO3)c3ccccn23)c1 (stereo not given) | -2.484% |
| CC1CCc2nc(O)c(C(=O)NCc3ccccn3)cc2C1 (stereo not given) | 0.7211% |
| O=S(=O)(c1ccccc1)N1C[C@@H]2COC[C@]2(COCC2CC2)C1 | 4.427% |
| Cc1cnc(C(=O)N2CCC3(CC2)CC(c2ccccc2)C(=O)N3)cn1 (stereo not given) | -6.858% |
| O=C(Cn1nc2ccccc2n1)N1CCCC(O)(CO)C1 (stereo not given) | -10.36% |
| c1ccc(-c2cnc(CN3CCn4c(nnc4C4CC4)C3)o2)cc1 | -9.736% |
| c1cc(CN2CCN(Cc3cscn3)CC2)cs1 | -0.1438% |
| CC(=O)N1CCC(c2nccnc2-c2ccc(F)cc2)CC1 | 97.61% |
| CN(CCO)Cc1nnc(C2CCN(CC(C)(C)C)CC2)n1C | 3.482% |
| CC(=O)N1N=C(c2ccco2)OC1C(=O)NCCc1ccc(O)cc1 (stereo not given) | 112.2% |
| O=C(CCN1CCCC1c1ccccn1)N1CCc2ccccc2C1 (stereo not given) | 1% |
| O=C(CCNS(=O)(=O)c1cccnc1)N1CCCCC1 | -5.593% |
| Cc1nsc(NC(=O)NC2(CN3CCOCC3)CCCC2)n1 | -3.665% |
| Cc1ccc(Cl)cc1-n1nnnc1C1(N2CCCC2)CCCC1 | -26.05% |
| c1ccc(Cn2cccn2)c(CN2CCCCC2CCn2ccnc2)c1 (stereo not given) | -5.854% |
| O=C(NCc1ccccn1)[C@@]12CCO[C@@H]1CCN(c1ncccn1)C2 | 99.07% |
| Cc1noc(C)c1CN(C)CCC(=O)N1CCc2sccc2C1 | -7.36% |
| Cc1nc(CN2C[C@@H](NS(=O)(=O)N(C)C)[C@H](C(C)C)C2)cs1 | -0.9733% |
| COc1ncc(C2CC(=O)NCc3nc4ccccn4c32)cn1 (stereo not given) | 2.979% |
| CNC(=O)Cc1noc(Cc2cccc(Br)c2)n1 | 1.573% |
| CC(=O)NCC(=O)N1CCOC2(CCCN(c3ccc(C)nn3)C2)C1 (stereo not given) | 107.9% |
| O=C(Nc1ccc(CCN2CCC(O)CC2)cc1)C1CCOCC1 | 8.941% |
| CC(=O)N1CCC(N2CCOC(CC3CCCCC3)C2)CC1 (stereo not given) | -12.42% |
| CS(=O)(=O)N1CCC(CNc2cc(Cl)ccc2C#N)CC1 | 125.4% |
| CCc1ccc(CN2CCN(Cc3ncc[nH]3)[C@H]3CS(=O)(=O)C[C@H]32)nc1 | 8.56% |

| SMILES | Percent Effect |
| --- | --- |
| Nc1nccc(C2CCCN2CCc2ccccc2)n1 (stereo not given) | 168.1% |
| CCN(CC(=O)NC)C(=O)c1sc(Cc2ccccc2)nc1C | -6.036% |
| CN(Cc1n[nH]c2c1CCCCC2)C(=O)c1cc(-c2cccn2C)n[nH]1 | 105.6% |
| COC(=O)CCCNC(=O)N1CCc2c(F)ccc(F)c2C1 | -9.292% |
| O=C(Nc1ccc2occc2c1)N1CCCC(O)(CO)CC1 (stereo not given) | -15.39% |
| Cc1nc(C2CCN2c2ncccn2)cc(N(C)C)n1 (stereo not given) | 87.93% |
| Cc1ccc(N2CC[C@H]3OCC[C@@]3(C(=O)N3CCCO3)C2)nn1 | 93.84% |
| Cc1nc(CC(C)C)sc1C(=O)N1CCC1 | -0.1519% |
| Cc1ncc(C(=O)N2CC(C(=O)N3CCOCC3)C2)c(C)n1 | 106.6% |
| Cn1cc(CN2CCc3onc(COc4cccnc4)c3C2)cn1.O=C(O)C(F)(F)F.O=C(O)C(F)(F)F | -7.028% |
| O=C(c1ccc[nH]1)N1CCN(Cc2ccncc2)c2ncccc2C1 | 105% |
| CC(C)N1CC(NC(=O)c2ccc(Cl)s2)CC1=O (stereo not given) | 98.39% |
| Cc1nn(C)cc1S(=O)(=O)N[C@@H]1CCC[C@@H](N2CCCC2)[C@@H]1O | 95.33% |
| O=C(CNc1cc2c(cc1Cl)OCCO2)NCC(F)(F)F | 19.2% |
| CNC(=O)c1cnn2c(C3CCCN3C)ccnc12 (stereo not given) | 176.6% |
| COc1ccc(NC(C)=O)cc1OCc1cccnc1 | 0.9629% |
| CCn1cc(C(=O)NCC(C)(CC)N2CCOCC2)c2ccccc21 (stereo not given) | 6.626% |
| CCNC(=O)[C@@H]1C[C@H](NC(=O)c2ccccc2C#N)CN1CCCSC | -7.827% |
| CC(C)CN1CCC(c2nnc(CN3CCCC3)n2C2CC2)CC1 | 11.32% |
| CS(=O)(=O)N1CCOC2(CCCC2)C1 | -2.404% |
| CN(Cc1ccco1)[C@@H]1CN(Cc2ccc(F)cc2)[C@@H]2CCCO[C@H]12.O=C(O)C(F)(F)F.O=C(O)C(F)(F)F | 1.532% |
| COc1cc2c(cc1OC)S(=O)(=O)N(Cc1ccccc1)C2=O | -12.48% |
| CCN(CC)C(=O)CCNC(=O)Cc1nc(-c2ccco2)oc1C | 11.44% |
| CN(C)c1ccc(CN2CCC(C(O)Cc3ccccc3)CC2)cn1 (stereo not given) | 1.983% |
